Data as given in PubChem BioAssay (NCI).
The panel holds about 79,000 compounds, 15% with a hit somewhere; the sample as a whole holds those more often. Cut-off read from the data, not from the text of the source: active = growth inhibition above about 70%; inactive = the rest.

Experiments:
[1] = NCI Yeast Anticancer Drug Screen. Data for the rad50 strain (AID 155);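 note: 0% = growth of vehicle-only cultures of the same strain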; settings: S. cerevisiae rad50 strain growth inhibition; at 50.0 µM; hits give high values
How it was run: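 Relative growth inhibition (compound vs vehicle) was measured in yeast with a defined repair-gene alteration.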

[2] = NCI Yeast Anticancer Drug Screen. Data for the mec2-1 strain (AID 157); settings: S. cerevisiae mec2-1 strain, at 50.0 µM, hits give high values
How it was run: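 Readout is yeast growth inhibition, normalised to vehicle-treated controls, in the mec2-1 strain exposed to compound.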

[3] = NCI Yeast Anticancer Drug Screen. Data for the sgs1 mgt1 strain (AID 161);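 note: 0% = growth of cultures given vehicle only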; settings: S. cerevisiae sgs1 mgt1 strain, at 50.0 µM, hits give high values
How it was run: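 Growth of a repair-deficient yeast mutant was monitored after compound treatment and expressed as inhibition relative to vehicle-treated cultures.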

[4] = NCI Yeast Anticancer Drug Screen. Data for the cln2 rad14 strain (AID 165);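 note: 0% = growth equal to vehicle treated cultures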; settings: S. cerevisiae cln2 rad14 strain, at 50.0 µM, hits give high values
How it was run: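 Relative to vehicle controls, growth inhibition of compound-treated cln2 rad14 yeast was recorded.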

[5] = NCI Yeast Anticancer Drug Screen. Data for the bub3 strain (AID 167); settings: S. cerevisiae bub3 mutant strain, at 50.0 µM, hits give high values
How it was run: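 Screening used yeast with an engineered genetic alteration affecting cell cycle control. Compound-exposed cultures were compared with vehicle cultures, and reduced growth was taken as inhibition.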

[6] = NCI Yeast Anticancer Drug Screen. Data for the mlh1 rad18 strain (AID 175); settings: S. cerevisiae mlh1 rad18 strain growth inhibition; at 50.0 µM; hits give high values
How it was run: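 Test agents were incubated with a yeast strain of defined genotype (DNA damage repair defect). Inhibition of growth was derived by comparison with vehicle-exposed cultures.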

Measured: growth inhibition

CCOC1CCCC(OCC)O1 (stereo not given)
inactive: [1] -44.4% | [2] -48.5% | [3] -19.9% | [4] 12% | [5] -37.6% | [6] -27.9%

O=C(/C=C/c1cc2ccccc2o1)N1CCN(c2ccccn2)CC1
inactive: [1] 28.6% | [2] 27.6% | [3] 39.2% | [4] 11.3% | [5] 17.9% | [6] 15.8%

COC(=O)C1CC[N-]CC1.COC(=O)C1CC[N-]CC1.[Cl][Pt+2][Cl]
inactive: [1] -0.15% | [2] 6.9% | [3] -6.8% | [4] -24.4% | [5] -4.15% | [6] 21.2%

CC(=O)C1=C2CCC3C(CCC4CC(O)CCC43C)C2CC1 (stereo not given)
inactive: [1] -3.95% | [2] -3.35% | [3] 10.9% | [4] -9.45% | [5] -8% | [6] 11.2%

Fc1cccc(-c2nnc(-c3cccc(F)c3)o2)c1
inactive: [1] 12.7% | [2] -10.1% | [3] -6.9% | [4] -38% | [5] -2.65% | [6] -4.85%

O=C(O)C(CS)NC1CC(=O)N(Cc2ccccc2)C1=O (stereo not given)
inactive: [1] 1.95% | [2] 9.8% | [3] 18.6% | [4] -19.3% | [5] -1.55% | [6] -8.25%

O/N=C1/CC2(N3CCOCC3)C3CC/C(=N\O)C2CC1(Cc1ccccc1)C3 (stereo not given)
inactive: [1] 2.75% | [2] 0.25% | [3] 17.1% | [4] 27.7% | [5] -11.2% | [6] -10%

CCOC(=O)c1cn(C2OC(COC(=O)c3ccccc3)C(OC(=O)c3ccccc3)C2OC(=O)c2ccccc2)c(=O)nc1N (stereo not given)
inactive: [1] -1.05% | [2] -12.2% | [3] 18% | [4] -32% | [5] 7.45% | [6] -7.15%

[Cl][Pt+2][Cl].[NH-]c1cccc(C(F)(F)F)c1.[NH-]c1cccc(C(F)(F)F)c1
inactive: [1] 2.1% | [2] 12.2% | [3] -6.35% | [4] 7.05% | [5] -22.8% | [6] -11.9%

CN1C(=O)N/C(=C\c2ccc(S(=O)(=O)N/N=C\C(O)C(O)C(O)CO)cc2)C1=O (stereo not given)
inactive: [1] -25.4% | [2] -15% | [3] -22.9% | [4] 4.15% | [5] -39.1% | [6] -35%

CC(O)CNc1ncnc2ccccc12 (stereo not given)
inactive: [1] -13.5% | [2] -12.2% | [3] -3.15% | [4] -5.1% | [5] 9.15% | [6] 4.05%

CC1CCC2c3c([nH]c4ccccc34)C3C(=O)N(C4CCCCC4)C(=O)C3C2C1 (stereo not given)
inactive: [1] 5.65% | [2] 0.25% | [3] 1.8% | [4] 3.05% | [5] 4.1% | [6] 2.25%

CCOC1=C(C#N)C(=O)NC2OC(CO)C(O)C2O1 (stereo not given)
inactive: [1] 11.4% | [2] 5.45% | [3] 11.6% | [4] -8.95% | [5] 17.9% | [6] 15.8%

Cc1ccc2c(c1)C(C1=CCCc3ccc(C)cc31)=CCC2
inactive: [1] 10.2% | [2] -16.5% | [3] 9.05% | [4] 10.3% | [5] 8.2% | [6] 13.8%

O=c1nc(NC2CC2)ccn1C1OC(CO)C(O)C1O (stereo not given)
inactive: [1] -3.75% | [2] -4.25% | [3] -1% | [4] -0.25% | [5] 4.35% | [6] -20.9%

COC(=O)c1c([N+](=O)[O-])ncn1C1CC(OC(C)=O)C(COC(C)=O)O1 (stereo not given)
inactive: [1] 15.2% | [2] -4.9% | [3] -1.9% | [4] -30.8% | [5] -17.7% | [6] 5.25%

CC1=C(O[Si](C(C)C)(C(C)C)C(C)C)C2CC1(OS(=O)(=O)C(F)(F)F)[C@H]1C(=O)N(c3ccccc3)C(=O)[C@@H]21 (stereo not given in full)
inactive: [1] -4.8% | [2] -11.4% | [3] 0.3% | [4] 17.4% | [5] 5.2% | [6] -20.9%

C[N+](C)(N)CCC[N+](C)(C)N
inactive: [1] 12.4% | [2] 5.2% | [3] -3.3% | [4] -29.4% | [5] -52.6% | [6] -3.4%

Nc1nc(-c2cc(-c3ccco3)nc(N)n2)cc(-c2ccco2)n1
inactive: [1] -8.2% | [2] -13.6% | [3] -20.8% | [4] -17.8% | [5] -35.6% | [6] -17.6%

CC(=O)OCC1OC(n2c(C)c(C(C)=O)c(-c3cccc4ccccc34)c(C#N)c2=S)C(OC(C)=O)C(OC(C)=O)C1OC(C)=O (stereo not given)
inactive: [1] 25.1% | [2] 22.4% | [3] 48% | [4] 22.1% | [5] 32.3% | [6] 33.9%
